Several values for one entry are separate records, joined by “and”; a condition that tells them apart may be missing. Equal values may be shown once. A number with no mark means an inactive call. Results filed as inconclusive are left out. More than one record can exist for a structure, and the calls need not agree. Activity calls are given as the source filed them. Unless noted, the call rests on the fitted dose curve; in most records, active means well fitted inhibition curve with a large enough effect; inconclusive means small, poorly fitted or top-dose-only effect; inactive means flat fitted curve, though single readings scatter. Non-standard residues stand in square brackets, D forms with d. Residues, ends and D or L forms follow the SMILES beside them. *: point of attachment. Sta = CC(C)C[C@H](N)[C@@H](O)CC(=O)O; Isovaleryl = CC(C)CC(=O)*
Experiments:
[1] = Drug repurposing screens with cells derived from glioblastoma tumor samples (AID 1345199); details: GBM patient neurospheres viability, ATP luminescence, 48 h; further: nearly all actives have a fitted effect of over 40% in size; further: potency means the concentration at half of the fitted maximal effect; on activity, negative = cell killing: on the % scale 0 is the no-effect control and ±100 the full control effect
Outline: (§1)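 Primary testing used CD133+ neurospheres from four GBM patients, seven concentrations, 48 h exposure and ATP-based viability; confirmation added three slower-growing patient lines.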

astro = control astrocytes; experiment: as above; details: viability, ATP luminescence, 48 h; series mostly up to 45.9 µM
Outline: as §1

[2] = biological target: Nuclear receptor subfamily 1 group I member 2 (Rattus norvegicus) (UniProt Q9R1A7); experiment: qHTS assay for small molecule activators of the rat pregnane X receptor (rPXR) signaling pathway (AID 651751; call rule not given here; further: 0% is about no effect); details: rPXR reporter cells, luciferase (One-Glo), 24 h
[3] = at 20 µM (top of the series), tumour line C
[4] = at 21.2 µM (top of the series), tumour line B
[5] = at 21.2 µM (top of the series), tumour line D
[6] = at 45.9 µM (top of the series), tumour line B
[7] = at 45.9 µM (top of the series), tumour line D
[8] = at 46.1 µM (top of the series), tumour line C
[9] = at 46 µM (top of the series), tumour line A

Nuclear receptor subfamily 1 group I member 2 (Rattus norvegicus), sequence (Q9R1A7 whole entry, looked up): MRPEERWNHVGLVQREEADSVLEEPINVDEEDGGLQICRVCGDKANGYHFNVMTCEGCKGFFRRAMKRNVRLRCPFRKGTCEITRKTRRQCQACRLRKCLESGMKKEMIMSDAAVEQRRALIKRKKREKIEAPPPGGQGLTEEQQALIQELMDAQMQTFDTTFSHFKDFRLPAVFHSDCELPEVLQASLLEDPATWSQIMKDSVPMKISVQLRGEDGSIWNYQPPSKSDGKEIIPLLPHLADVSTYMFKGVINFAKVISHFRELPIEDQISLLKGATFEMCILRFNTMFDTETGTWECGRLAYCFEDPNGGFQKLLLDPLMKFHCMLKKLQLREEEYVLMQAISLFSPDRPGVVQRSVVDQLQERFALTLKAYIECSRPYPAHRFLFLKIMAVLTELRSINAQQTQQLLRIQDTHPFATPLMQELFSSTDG

CCOc1cc(CC(=O)N[C@@H](CC(C)C)c2ccccc2N2CCCCC2)ccc1C(=O)O
activity, negative = cell killing [1, 3]: -12%
activity, negative = cell killing [1, 4]: -4.95%
activity, negative = cell killing [1, 5]: -25.3%
activity, negative = cell killing ([1]; at 21.3 µM (top of the series), tumour line A): -13.6%
Potency (astro): inactive

CC(C)c1nc(CN(C)C(=O)N[C@H](C(=O)N[C@@H](Cc2ccccc2)C[C@H](O)[C@H](Cc2ccccc2)NC(=O)OCc2cncs2)C(C)C)cs1
activity, negative = cell killing [1, 6]: -7.95% and -4.95%
activity, negative = cell killing [1, 7]: -23.9% and -23.8%
activity, negative = cell killing [1, 8]: -26.2% and -16%
Potency ([1]; tumour line A): 17.8 µM (active)
Potency (astro): inactive

Cc1nccn1CC1CCc2c(c3ccccc3n2C)C1=O (configuration not stated)
activity, negative = cell killing [1, 3]: -25.3%
activity, negative = cell killing [1, 4]: -23.2%
activity, negative = cell killing [1, 6]: -6.55%
activity, negative = cell killing [1, 7]: -25.8%
activity, negative = cell killing [1, 8]: -22.8%
Potency ([1]; tumour line A): 11.2 µM (active)
Potency (astro): inactive

O=C(O)c1cc(=O)c2c(OCC(O)COc3cccc4oc(C(=O)O)cc(=O)c34)cccc2o1
activity, negative = cell killing [1, 6]: -3.77%
activity, negative = cell killing [1, 7]: -23.3%
activity, negative = cell killing [1, 9]: -3.33%
activity, negative = cell killing [1, 8]: 5.01%
Potency (astro): inactive

CC(C)(S)[C@@H](N)C(=O)O
activity, negative = cell killing [1, 6]: -10.5%
activity, negative = cell killing [1, 7]: -6.11%
activity, negative = cell killing [1, 9]: -3.65%
activity, negative = cell killing [1, 8]: -16.2%
Potency (astro): inactive

CC(C)CC(=O)N[C@H](C(=O)N[C@H](C(=O)N[C@@H](CC(C)C)[C@@H](O)CC(=O)N[C@@H](C)C(=O)N[C@@H](CC(C)C)[C@@H](O)CC(=O)O)C(C)C)C(C)C (Isovaleryl-VV[Sta]A[Sta]-OH)
activity, negative = cell killing [1, 6]: -11.5%
activity, negative = cell killing [1, 7]: -9.71%
activity, negative = cell killing [1, 9]: -22.1%
activity, negative = cell killing [1, 8]: -23.6%
Potency (astro): inactive

c1cnc2cc3c(cc2n1)C1CNCC3C1
activity, negative = cell killing ([1]; at 99.2 µM (top of the series), tumour line C): 7.09%
activity, negative = cell killing ([1]; at 108 µM (top of the series), tumour line A): -15.8%
activity, negative = cell killing ([1]; at 108 µM (top of the series), tumour line B): -8.07%
activity, negative = cell killing ([1]; at 108 µM (top of the series), tumour line D): -25.1%
Potency (astro): inactive

O=C(O)c1cccnc1Nc1cccc(C(F)(F)F)c1
activity, negative = cell killing [1, 6]: -15.9%
activity, negative = cell killing [1, 7]: -4.12%

C[Se]CCC(N)C(=O)O (configuration not stated)
activity, negative = cell killing [1, 6]: -7.06%
activity, negative = cell killing [1, 7]: 3.7%
activity, negative = cell killing [1, 9]: -13.2%
activity, negative = cell killing [1, 8]: 5.25%
Potency (astro): inactive

O=C(O)CCNC(=O)c1ccc(N=Nc2ccc(O)c(C(=O)O)c2)cc1
activity, negative = cell killing [1, 6]: -6.99%
activity, negative = cell killing [1, 7]: -11.2%
activity, negative = cell killing [1, 9]: -28%
activity, negative = cell killing [1, 8]: -6.53%
Potency (astro): inactive

Nc1ncn([C@H]2C[C@H](O)[C@@H](CO)O2)c(=O)n1
activity, negative = cell killing [1, 6]: -23%
activity, negative = cell killing [1, 7]: -5.51%
activity, negative = cell killing [1, 9]: -24.9%
activity, negative = cell killing [1, 8]: -19.7%
Potency (astro): inactive

C[C@]12CCC(=O)C=C1CC[C@@H]1[C@H]2[C@@H](O)C[C@@]2(C)[C@H]1CC[C@]2(O)C(=O)CO
activity, negative = cell killing [1, 6]: -8.77%
activity, negative = cell killing [1, 7]: -14.8%
activity, negative = cell killing [1, 9]: -3.08%
activity, negative = cell killing [1, 8]: 14.8%
Potency (astro): inactive

CC1Cc2ccccc2N1NC(=O)c1ccc(Cl)c(S(N)(=O)=O)c1 (configuration not stated)
activity, negative = cell killing [1, 3]: 27.9%
activity, negative = cell killing [1, 4]: -2.89%
activity, negative = cell killing [1, 5]: 1.12%
activity, negative = cell killing [1, 6]: 9.62%
activity, negative = cell killing [1, 7]: -0.642%
activity, negative = cell killing [1, 8]: 0.368%
Potency (astro): inactive

Nc1cccc2c1CN(C1CCC(=O)NC1=O)C2=O (configuration not stated)
activity, negative = cell killing [1, 6]: -18.6%
activity, negative = cell killing [1, 7]: -1.35%
activity, negative = cell killing [1, 9]: -28.8%
activity, negative = cell killing [1, 8]: -29.8%
Potency (astro): inactive

C[C@H](Cn1cnc2c(N)ncnc21)OCP(=O)(O)O
activity, negative = cell killing [1, 6]: -17.6%
activity, negative = cell killing [1, 7]: -7.53%
activity, negative = cell killing [1, 9]: -24.5%
activity, negative = cell killing [1, 8]: -20.5%
Potency (astro): inactive

C=CCc1cc(OC)c(O)c(C(=O)NCCO)c1
activity, negative = cell killing [1, 6]: -18.2%
activity, negative = cell killing [1, 7]: -1.66%
activity, negative = cell killing [1, 8]: 2.37%
Potency (astro): inactive

Cc1ccc(C)c(OCCCC(C)(C)C(=O)O)c1
activity, negative = cell killing [1, 6]: -12.7%
activity, negative = cell killing [1, 7]: -0.928%
activity, negative = cell killing [1, 9]: -17.6%
activity, negative = cell killing [1, 8]: -8.64%
Potency (astro): inactive
max response [2]: -0.498% and -3.12%

COc1cc2nc(N3CCN(C(=O)C4CCCO4)CC3)nc(N)c2cc1OC (configuration not stated)
activity, negative = cell killing [1, 6]: -11.4%
activity, negative = cell killing [1, 7]: -6.51%
activity, negative = cell killing [1, 8]: -17.4%
Potency (astro): inactive

N=C(N)c1ccc2cc(OC(=O)c3ccc(N=C(N)N)cc3)ccc2c1
activity, negative = cell killing [1, 6]: -0.17%
activity, negative = cell killing [1, 7]: -17%
activity, negative = cell killing [1, 8]: 10%
Potency (astro): inactive

O=C1CCc2ccc(OCCCCN3CCN(c4cccc(Cl)c4Cl)CC3)cc2N1
activity, negative = cell killing [1, 8]: -16.8%
Potency ([1]; tumour line A): 3.98 µM (active)
Potency ([1]; tumour line B): 22.4 µM (active)
Potency (astro): 31.6 µM (active)

Cc1cc(=O)oc2cc(O)ccc12
activity, negative = cell killing [1, 3]: -8.91%
activity, negative = cell killing [1, 4]: -9.65%
activity, negative = cell killing [1, 5]: -8.02%
Potency (astro): inactive

Reference: PubChem BioAssay (NCATS)
